In the supplement of paper PMC4709259 one finds mean cell size and cell count data, which are given here for 39 compounds.

Where a name gives a salt, the structure may show the parent alone. ± gives the standard deviation.

In the first assay the test system is Jurkat. The assay can be described thus: mean cell size (FSC-A) relative to DMSO control (fraction of control); higher = larger cells. Conditions: 48 h. Put shortly:
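Jurkat cells at 600 cells/µl were incubated for 1 h and then treated for 48h with the Enzo Screen-Well FDA Approved Drug Library v2.0 at 25µM, with DMSO at 0.9% (v/v) final. Compounds that reduced counts below 20% of controls were retested in 10-fold dilutions down to 25nM. Cell count and mean cell size, taken as forward scatter area, were measured by flow cytometry relative to solvent-only controls. Each plate carried 6-12 controls, and values are means of 3 biological replicates.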
As for `CCCOc1ccc(C(=O)OCCN(CC)CC)cc1N` [Proparacaine·HCl] (concentration: 25 µM), the mean cell size is 1.06 ± 0.046. For `CN(C)c1cc(NC(=O)CNC(C)(C)C)c(O)c2c1C[C@H]1C[C@H]3[C@H](N(C)C)C(=O)C(C(N)=O)=C(O)[C@@]3(O)C(=O)C1=C2O` [Tigecycline] (concentration: 25 µM), the mean cell size amounted to 1.01 ± 0.051.

`CC(=O)OC[C@H]1O[C@@H]([S-])[C@H](OC(C)=O)[C@@H](OC(C)=O)[C@@H]1OC(C)=O.CCP(CC)CC.[Au+]` [Auranofin] (concentration: 250 nM): the mean cell size stood at 0.9833 ± 0.0086.

For the compound `CN(C)CCCN1c2ccccc2Sc2ccc(Cl)cc21` [Chlorpromazine·HCl] (concentration: 2.5 µM), the mean cell size came to 1.06 ± 0.017. `COc1ccc2c3c1O[C@H]1C[C@@H](O)C=C[C@@]31CCN(C)C2` [Galantamine·HBr] (concentration: 25 µM) yielded a mean cell size of 0.976 ± 0.01.

The next assay relates to Jurkat. The assay can be described thus: cell count relative to DMSO control (fraction of control); higher = more cells (less growth inhibition). Conditions: 48 h.
In turn, `C#C[C@]1(O)CC[C@H]2[C@@H]3CCC4=CC(=O)CC[C@@H]4[C@H]3CC[C@@]21CC` [Levonorgestrel] (concentration: 25 µM) registered a cell count of 0.903 ± 0.046. In turn, `N[C@@H](CC(=O)N1CCn2c(nnc2C(F)(F)F)C1)Cc1cc(F)c(F)cc1F` [Sitagliptin Phosphate] (concentration: 25 µM) yielded a cell count of 0.554 ± 0.18. For `Cc1cccc(C)c1OCC(=O)N[C@@H](Cc1ccccc1)[C@@H](O)C[C@H](Cc1ccccc1)NC(=O)[C@H](C(C)C)N1CCCNC1=O` [Lopinavir] (concentration: 25 µM), the cell count amounted to 0.373 ± 0.029. `C[C@@H]1[C@H](O)[C@@H](C)/C=C/C=C/C=C/C=C/C=C/C=C/C=C/[C@H](O[C@@H]2O[C@H](C)[C@@H](O)[C@H](N)[C@@H]2O)C[C@@H]2O[C@](O)(C[C@@H](O)C[C@@H](O)[C@H](O)CC[C@@H](O)C[C@@H](O)CC(=O)O[C@H]1C)C[C@H](O)[C@H]2C(=O)O` [Amphotericin B] (concentration: 25 µM) showed a cell count of 0.27 ± 0.024. Consider `CN(C)c1nc(N(C)C)nc(N(C)C)n1` [Altretamine] (concentration: 25 µM), for which the cell count came out at 0.555 ± 0.077. `C#C[C@]1(O)CC[C@H]2[C@@H]3CCc4cc(OC)ccc4[C@H]3CC[C@@]21C` [Mestranol] (concentration: 25 µM): the cell count was found to be 0.91 ± 0.12. In turn, `CNC(=C[N+](=O)[O-])NCCSCc1ccc(CN(C)C)o1` [Ranitidine·HCl] (concentration: 25 µM) displayed a cell count of 0.895 ± 0.11. The same measure, in the same setting: for `O=C1CCc2cc(OCCCCc3nnnn3C3CCCCC3)ccc2N1` [Cilostazol] (concentration: 25 µM) the value was 0.819 ± 0.12; for `Cc1cn(-c2cc(NC(=O)c3ccc(C)c(Nc4nccc(-c5cccnc5)n4)c3)cc(C(F)(F)F)c2)cn1` [Nilotinib] (concentration: 25 µM), 0.762 ± 0.086; for `Cc1ccnc2c1NC(=O)c1cccnc1N2C1CC1` [Nevirapine] (concentration: 25 µM), 0.476 ± 0.11. Turning to `CC(C)(O)c1ccccc1CC[C@@H](SCC1(CC(=O)O)CC1)c1cccc(/C=C/c2ccc3ccc(Cl)cc3n2)c1` [Montelukast·Na] (concentration: 25 µM), the cell count stood at 0.476 ± 0.16.

Turning to `NS(=O)(=O)c1cc2c(cc1C(F)(F)F)NC(Cc1ccccc1)NS2(=O)=O` (centres undefined) [Bendroflumethiazide] (concentration: 25 µM), the cell count was determined as 0.902 ± 0.08. On the same count and under the same terms, next, `CN1CCN(C2=Nc3cc(Cl)ccc3Nc3ccccc32)CC1` [Clozapine] (concentration: 25 µM): 0.494 ± 0.17; `CN[C@@H]1[C@H](O)[C@H](NC)[C@H]2O[C@@]3(O)C(=O)C[C@@H](C)O[C@H]3O[C@@H]2[C@H]1O` [Spectinomycin·HCl Pentahydrate] (concentration: 25 µM): 0.941 ± 0.16. Compound `CCNC(=O)CCC/C=C\C[C@@H]1[C@@H](/C=C/[C@@H](O)CCc2ccccc2)[C@H](O)C[C@@H]1O` [Bimatoprost] (concentration: 25 µM) came in with a cell count of 0.307 ± 0.091. On to `Cc1onc(-c2ccccc2Cl)c1C(=O)N[C@@H]1C(=O)N2[C@@H]1SC(C)(C)[C@@H]2C(=O)O` [Cloxacillin·Na] (concentration: 25 µM), for which the cell count is 0.703 ± 0.056. In the case of `CCC(=O)O[C@]1(C(=O)CCl)[C@@H](C)C[C@H]2[C@@H]3CCC4=CC(=O)C=C[C@]4(C)[C@@]3(F)[C@@H](O)C[C@@]21C` [Clobetasol Propionate] (concentration: 25 µM), the cell count was determined as 0.881 ± 0.18. The compound `OC(CNCC(O)C1CCc2cc(F)ccc2O1)C1CCc2cc(F)ccc2O1` (centres undefined) [Nebivolol·HCl] (concentration: 25 µM) returned a cell count of 0.483 ± 0.11. Take `COc1ccc2cc([C@H](C)C(=O)O)ccc2c1` [Naproxen] (concentration: 25 µM): the cell count amounted to 0.661 ± 0.1. `CCCCCOC(=O)Nc1nc(=O)n([C@@H]2O[C@H](C)[C@@H](O)[C@H]2O)cc1F` [Capecitabine] (concentration: 25 µM) had a cell count of 1.01 ± 0.091. Compound `COC(=O)CCC(=O)CN` [Methyl Aminolevulinate·HCl] (concentration: 25 µM) returned a cell count of 0.739 ± 0.074. Same read-out and setting: next, `CC1(C)O[C@@H]2[C@@H](CO[C@@]3(COS(N)(=O)=O)OC(C)(C)O[C@@H]23)O1` [Topiramate] (concentration: 25 µM): 1.14 ± 0.14; `S=c1[nH]cnc2nc[nH]c12` [Mercaptopurine Hydrate] (concentration: 25 µM): 0.792 ± 0.1. On to `N=c1nc(N2CCCCC2)cc(N)n1O` [Minoxidil] (concentration: 25 µM), for which the cell count is 0.703 ± 0.083. For the compound `CNC(=O)c1cnn(-c2nc(N)c3ncn([C@@H]4O[C@H](CO)[C@@H](O)[C@H]4O)c3n2)c1` [Regadenoson] (concentration: 25 µM), the cell count was 0.883 ± 0.11.

The compound `O=C(O)C[C@H](O)C[C@H](O)/C=C/c1c(C2CC2)nc2ccccc2c1-c1ccc(F)cc1` [Pitavastatin Calcium] (concentration: 25 µM) registered a cell count of 0.647 ± 0.065. Compound `CN1CCC[C@@H]1CCO[C@](C)(c1ccccc1)c1ccc(Cl)cc1` [Clemastine Fumarate] (concentration: 25 µM) registered a cell count of 0.24 ± 0.04. In the case of `C[n+]1ccccc1/C=N/O` [Pralidoxime Chloride] (concentration: 25 µM), the cell count worked out at 0.959 ± 0.1. `CN(C)CCC(c1ccc(Cl)cc1)c1ccccn1` (centres undefined) [Chlorpheniramine Maleate] (concentration: 25 µM): the cell count amounted to 0.917 ± 0.11. `NC(=O)OCC(COC(N)=O)c1ccccc1` [Felbamate] (concentration: 25 µM) registered a cell count of 0.755 ± 0.16. Consider `C[C@@H]1O[C@@H]1P(=O)(O)O` [Fosfomycin Calcium] (concentration: 25 µM), for which the cell count came out at 0.474 ± 0.19.

As to `CO/N=C(\C(=O)N[C@@H]1C(=O)N2C(C(=O)OC(C)OC(C)=O)=C(COC(N)=O)CS[C@H]12)c1ccco1` (some centres undefined) [Cefuroxime Axetil] (concentration: 25 µM), the cell count was found to be 0.895 ± 0.057.

For `CN(C/C=C/C#CC(C)(C)C)Cc1cccc2ccccc12` [Terbinafine·HCl] (concentration: 25 µM), the cell count amounted to 0.947 ± 0.08.

As for `CC(=O)O[C@]1(C(C)=O)CC[C@H]2[C@@H]3C=C(C)C4=CC(=O)CC[C@]4(C)[C@H]3CC[C@@]21C` [Megestrol Acetate] (concentration: 25 µM), the cell count is 0.704 ± 0.059.

`CCCOc1ccc(C(=O)OCCN(CC)CC)cc1N` [Proparacaine·HCl] (concentration: 25 µM) displayed a cell count of 1.07 ± 0.05. Same read-out and setting: next, `CN(C)c1cc(NC(=O)CNC(C)(C)C)c(O)c2c1C[C@H]1C[C@H]3[C@H](N(C)C)C(=O)C(C(N)=O)=C(O)[C@@]3(O)C(=O)C1=C2O` [Tigecycline] (concentration: 25 µM): 0.784 ± 0.06. In turn, `CC(=O)OC[C@H]1O[C@@H]([S-])[C@H](OC(C)=O)[C@@H](OC(C)=O)[C@@H]1OC(C)=O.CCP(CC)CC.[Au+]` [Auranofin] (concentration: 250 nM) showed a cell count of 0.762 ± 0.058. Compound `CN(C)CCCN1c2ccccc2Sc2ccc(Cl)cc21` [Chlorpromazine·HCl] (concentration: 2.5 µM) gave a cell count of 0.631 ± 0.15. The same measure, in the same setting: next, `COc1ccc2c3c1O[C@H]1C[C@@H](O)C=C[C@@]31CCN(C)C2` [Galantamine·HBr] (concentration: 25 µM): 0.701 ± 0.14.
